Compounds without any hit were thinned out: in the full panel of roughly 83,000, 20% have a hit.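 Plates (96-well) were seeded with cells, treated with compound at one concentration, and incubated for 48 hours before percent growth was determined.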 A number with no mark means an inactive call. Calls of active or inactive are those of the source. How the source made its calls: active means growth percent below 10; inactive means the rest.
Key:
Assay in all cases: NCI-60 one-dose screen, 48 h (100 = growth as untreated, 0 = no growth, -100 = all killed)
Details in all cases: 10 µM unless noted
HCT-15 colon = test system: HCT-15 colon
HT29 colon = test system: HT29 colon
SNB-19 CNS = test system: SNB-19 CNS
U251 CNS = test system: U251 CNS
PC-3 prostate = test system: PC-3 prostate
SK-MEL-5 melanoma = test system: SK-MEL-5 melanoma
UACC-62 melanoma = test system: UACC-62 melanoma
LOX IMVI melanoma = test system: LOX IMVI melanoma
SK-MEL-28 melanoma = test system: SK-MEL-28 melanoma
SK-MEL-2 melanoma = test system: SK-MEL-2 melanoma
EKVX NSCLC = test system: EKVX NSCLC
SN12C renal = test system: SN12C renal
UO-31 renal = test system: UO-31 renal
TK-10 renal = test system: TK-10 renal
ACHN renal = test system: ACHN renal
CAKI-1 renal = test system: CAKI-1 renal
A498 renal = test system: A498 renal
CCRF-CEM leukemia = test system: CCRF-CEM leukemia
MOLT-4 leukemia = test system: MOLT-4 leukemia

| SMILES | growth (HCT-15 colon) | growth (HT29 colon) | growth (SNB-19 CNS) | growth (U251 CNS) | growth (PC-3 prostate) | growth (SK-MEL-5 melanoma) | growth (UACC-62 melanoma) | growth (LOX IMVI melanoma) | growth (SK-MEL-28 melanoma) | growth (SK-MEL-2 melanoma) | growth (EKVX NSCLC) | growth (SN12C renal) | growth (UO-31 renal) | growth (TK-10 renal) | growth (ACHN renal) | growth (CAKI-1 renal) | growth (A498 renal) | growth (CCRF-CEM leukemia) | growth (MOLT-4 leukemia) |
| --- | --- | --- | --- | --- | --- | --- | --- | --- | --- | --- | --- | --- | --- | --- | --- | --- | --- | --- | --- |
| N#Cc1c(-c2cccs2)cc(-c2cnccn2)nc1SCC(=O)c1ccc(F)cc1 | 100% | 105% | 97.7% | 104% | 87.2% | 96.4% | 81.1% | 85.4% | 100% | 102% | 58.9% | 80.3% | 54.7% | 89.3% | 92.2% | 59.7% | 8.83% (active) | 94.5% | 92.7% |
| CC(=O)Nc1cccc(Nc2nc(N[C@H](C)c3ccccc3)c3ccccc3n2)c1 | 41.5% | 41.1% | 74% | 74.4% | 45.5% | 38.8% | 65.5% | 45.6% | 74.6% | 73.6% | 52% | 53.9% | 40.5% | 68.1% | 77.9% | 35.8% | 22.8% |  | 16.8% |
| O=S(=O)(NCCCNc1nccc(-c2[nH]c(-c3ccccc3)nc2-c2ccc(Cl)c(O)c2)n1)c1ccc(Br)cc1 | 13.9% | 39.7% | 49% | 30.7% | 27.1% | 0.46% (active) | 13.2% | 21.6% | 17.3% | -22.4% (active) | 44.2% | 37.5% | 36.8% | 66.6% | 24.2% | 33.6% | 65.4% | 21.5% | 22.8% |
| Nc1nc(-c2cccc([N+](=O)[O-])c2)c(N=Nc2ccc(Br)cc2)s1 | 0.133% (active) | 30.1% | 29.9% | -89.3% (active) | 2.83% (active) | -38.5% (active) | -37.8% (active) | -84% (active) | 4.69% (active) |  | 8.7% (active) | -26.8% (active) | -80.3% (active) | -96.2% (active) | -96.7% (active) | -87.9% (active) |  | 31.9% | 29.5% |
| CC(C)(C)n1nnnc1C(Nc1cccc2c1OCO2)c1cc2cccc3ccc4cccc1c4c32 (configuration not stated) | 71% | 81.2% | 83.5% | 85.9% | 59.4% | 85% | 65.3% | 86.7% | 94.4% |  | 73.7% | 90.5% | 67.8% | 116% | 85.6% | 64.5% |  | -12.9% (active) | 67.1% |
| Nn1c(N/N=C/c2nc3ccccc3s2)n[nH]c1=S | 122% | 112% | 104% | 113% | 97.8% | 100% | 92.1% | 102% | 114% | 107% | 64.9% | 86.3% | 58% | 88.3% | 98% | 66.7% | 77.5% |  | 115% |
| COC[C@]12CCC(C)(C)C[C@H]1C1=CC[C@@H]3[C@@]4(C)CCCNC(C)(C)[C@@H]4CC[C@@]3(C)[C@]1(C)CC2 | -86.5% (active) | -28% (active) | -2.59% (active) | -58.1% (active) | 0.7% (active) | -98.1% (active) | -74% (active) | -94.6% (active) | -79.4% (active) |  | -83.4% (active) | 29.9% | -50.2% (active) | 64.7% | -10.6% (active) | -29.4% (active) | 37.1% |  | -35% (active) |
| O=C(Nc1ccc(Br)cc1)Nc1nc2ccc([N+](=O)[O-])cc2s1 | -11.3% (active) | 7.76% (active) | 19.1% | 0.478% (active) | 0.887% (active) | -82.2% (active) | -19.6% (active) |  | 6.25% (active) | -22.7% (active) | 9.52% (active) | 4.21% (active) | 5.94% (active) | -2.48% (active) | 3.61% (active) | -2.25% (active) |  | 10.9% | 3.2% (active) |
| Cc1ccc(S(=O)(=O)N(CC[C@@H]2C[C@H]2c2cc3ccccc3o2)S(=O)(=O)c2ccc(C)cc2)cc1 | 94.5% | 94% | 94.6% | 92.5% | 87% | 96.1% | 69.1% | 95.1% | 93.5% | 102% | 95.3% | 94.6% | 80% | 98.6% | 98.2% | 86% | 75.8% | 93.3% | 88.8% |
| CCn1c2ccccc2c2cc(-n3nncc3-c3ccccc3)ccc21 | 8.42% (active) | 2.01% (active) | 24.1% | 25.1% | 29.1% | -11.7% (active) | 35.5% | -29.5% (active) | 66.4% | 68.2% | 45.5% | 25.4% | 36.8% |  | 29.2% |  | -0.537% (active) | 19.5% | 12.7% |
| NC(N)=Nc1ccc(Oc2cccc(NC(N)=Nc3ccc(I)cc3F)c2)cc1 | 86.9% | 62.5% | 20.7% | 47.4% | 27.5% | 74% | 77.8% | 48% | 85.7% | 85.9% | 71.6% | 54.3% | 95.7% | 85.7% | 101% |  | 86.8% | 77.3% | 78.9% |
| COc1cc2c(cc1OC)C(Sc1ccc(F)cc1)c1c(nc(N)c(C#N)c1N)O2 (configuration not stated) | -70.7% (active) | 5.15% (active) | -82.5% (active) | -77.5% (active) | -84% (active) | -82.5% (active) | -74.2% (active) | -91.1% (active) | -71.9% (active) | -6.24% (active) | -86.6% (active) | -86.5% (active) | -98.1% (active) | -30.1% (active) | -99.3% (active) | -58.4% (active) | -42.8% (active) | -13.6% (active) | 0.279% (active) |
| O=S(=O)(Nc1cccc2ccccc12)c1ccc(-c2cnc(C3CC3)o2)cc1 | 14.3% | 16.8% | 38.8% | 23.8% | 16.5% | 7.66% (active) | 37.2% |  | 57.7% | 72.3% | 43.1% | 34.3% | 43.5% | 92.6% | 36.9% | 29.9% |  | 17.6% | 21.8% |
| CCOc1cccc(-c2nc3sccn3c2-c2ccnc(S(C)(=O)=O)n2)c1 | 76.8% | 99.6% | 91.8% | 103% | 96.9% | 99.3% | 89.6% | 78.6% | 90.5% |  | 101% | 98.4% | 97.1% | 119% | 87.6% | 86.3% | 73.3% | 99.6% | 101% |
| O=C(Nc1nc2ccc([N+](=O)[O-])cc2s1)Nc1ccccc1Cl | 29.5% | 53.6% | 21.7% | 29.2% | 17.3% | -22.5% (active) | 6.62% (active) |  | 49.5% | 9.56% (active) | 33.6% | 10.4% | 31.8% | 40.1% | 42.7% | 21.8% |  | 28.9% | 21.8% |
| NS(=O)(=O)c1ccc(Nc2nc(N/N=C/c3ccc(Cl)cc3)nc(Nc3ccccc3)n2)cc1 | 76.4% | 34.2% | 81.8% | 54.6% | 51.7% | 69.1% | 74.9% | 60.4% | 75.3% | 81.7% | 76.6% | 81.6% | 82.1% |  | 90.1% | 62.1% | 76.3% | 19.4% | 1.53% (active) |
| COc1cccc2cc(-c3cc4ccccc4[nH]3)/c(=N\NC(=O)c3ccc(Cl)cc3)oc12 | 20.3% | 67% | 47.4% | 34.6% | 35.3% | 48.4% | 16.1% |  | 42.6% | 68.3% | 33.8% | 43% | 28% | 46.7% | 17.3% | 30.7% |  | 16.6% | 15.5% |
